PubChem BioAssay
Calls of active or inactive are those of the source.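 Rule for the calls: active = inhibition above the hit cutoff set in the earlier primary screen (cut at about 27% in these data); inactive = the rest.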

Target: Protein phosphatase methylesterase 1 (Homo sapiens) (UniProt Q9Y570)
Test: human PME-1 methylesterase inhibition confirmation – biochemical, fluorescence polarization, FP-Rh probe, triplicate (AID 2171);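 note: 0% = enzyme with DMSO and 100% = wells lacking PME-1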
Conditions: recombinant PME-1, FP-Rh probe fluorescence polarization; at 5.9 µM; stronger effect = higher value

Chain of Protein phosphatase methylesterase 1 (Homo sapiens) (Q9Y570 whole entry, looked up): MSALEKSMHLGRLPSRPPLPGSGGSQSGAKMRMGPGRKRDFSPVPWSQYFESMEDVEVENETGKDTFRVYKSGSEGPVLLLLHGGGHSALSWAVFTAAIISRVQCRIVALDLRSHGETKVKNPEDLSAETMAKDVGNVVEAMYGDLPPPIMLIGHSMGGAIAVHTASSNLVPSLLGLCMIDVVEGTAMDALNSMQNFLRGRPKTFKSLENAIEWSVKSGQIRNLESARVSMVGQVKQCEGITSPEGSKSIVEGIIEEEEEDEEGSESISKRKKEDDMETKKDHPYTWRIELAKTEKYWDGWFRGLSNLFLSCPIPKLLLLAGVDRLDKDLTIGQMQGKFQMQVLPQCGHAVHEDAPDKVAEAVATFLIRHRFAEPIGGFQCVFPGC

SMILES	inhibition
COc1ccc(C(=O)c2sc3nc(-c4ccccc4)ccc3c2N)cc1	11.8% (inactive)
Cn1c2ccccc2c2cc(/C=N/NC(=O)c3ccc(O)cc3O)ccc21	23% (inactive)
COc1ccc(O)c(-c2cc(-c3cccc(Br)c3)n[nH]2)c1	23.7% (inactive)
O=C1c2ccccc2-c2onc3ccc(NCc4ccco4)c1c23	84.5% (active)
COc1ccccc1NC(=O)c1cc2ccc(O)cc2o/c1=N\O	19.6% (inactive)
CCCn1c(CCC(=O)Nc2ccccc2Cc2ccccc2)nc2cc(S(=O)(=O)N3CCOCC3)ccc21	45.4% (active)
COc1cc(/C=N/Nc2nc(-c3ccc(S(=O)(=O)N(C)C)cc3)cs2)ccc1O	19.7% (inactive)
COc1cc(C(=O)Nc2c(C(=O)O)[nH]c3ccc(Br)cc23)cc(OC)c1OC	23.4% (inactive)
O=C(Nc1cccc(-c2csc(Nc3ccc(Cl)cc3)n2)c1)c1cc([N+](=O)[O-])cc(C(F)(F)F)c1	-16.1% (inactive)
COc1ccc(-c2cc(-c3c(O)c(OC)c4occc4c3OC)[nH]n2)cc1OC	12.9% (inactive)
Cc1ccc(-c2ccccc2NC(=O)CS(=O)CC(=O)Nc2ccc(C)c(Cl)c2)o1 (stereo not given)	0.73% (inactive)
CC1Oc2ccccc2C=C1/C=N/Nc1ccc(C(=O)O)cc1 (stereo not given)	34.8% (active)
COc1ccccc1-c1sc2ccccc2c1-c1ccc(C(C)=O)cc1	-9.37% (inactive)
CC(=O)Nc1ccc(Nc2c3c4c(cccc4n(C)c2=O)C(=O)c2ccccc2-3)cc1	31.5% (active)
CCc1ccc(CNc2ccc(O)cc2)cc1	7.5% (inactive)
Cc1ccc(Nc2nnc(SCC(=O)c3ccc(O)cc3O)s2)cc1	40.8% (active)
Cc1c2cc(O)c(=O)cc-2oc2cc(O)c(O)cc12	143% (active)
CCN(CC)S(=O)(=O)c1ccc(C)c(NC(=O)COC(=O)c2ccc(C)c(S(=O)(=O)N3CCOCC3)c2)c1	49.7% (active)
Cc1ccc(N=Cc2nc(/C=C/c3cccc([N+](=O)[O-])c3)oc2O)cc1	30.2% (active)
CCN1C(=O)/C(=C2/Sc3ccccc3N2CC)S/C1=N\c1ncn[nH]1	42.6% (active)

SMILES	inhibition
O=c1ccc2cc3c([nH]c4ccc(Br)cc43)oc-2c1O	-63.1% (inactive)
Cc1cc(NC(=O)CSc2nc3ccccc3c(=O)n2C2CCCC2)no1	3.59% (inactive)
COc1cc(/C=N\Nc2nc3ccccc3o2)cc(OC)c1OC	31.4% (active)
CCOc1cccc(/C=N/NC(=S)Nc2cc(S(=O)(=O)N3CCOCC3)ccc2N2CCOCC2)c1O	25.1% (inactive)
CSc1ccccc1C(=O)NCCCn1ccnc1	5.36% (inactive)
S=C(NCCNC(=S)Nc1ccccc1)Nc1ccccc1	19.9% (inactive)
COc1ccc(N=Nc2nc3ccc(Br)cc3n2C)cc1	29.7% (active)
COc1ccc2oc(C(=O)OCC(=O)N3CCN(S(=O)(=O)c4ccc(C)cc4)CC3)c(C)c2c1	17.9% (inactive)
COC(=O)N1C(=O)[C@](c2ccc(OC)cc2)(C(C)C)N1C(=O)OC	48.2% (active)
Cc1ccc2[nH]c(O)c(N=NC(=O)c3ccc(NS(=O)(=O)c4cccs4)cc3)c2c1	45.9% (active)
Nc1n[nH]c(C2CC2)c1N=Nc1ccc(Cl)c(Cl)c1	20.6% (inactive)
COc1cc(/C=N/Nc2nc3ccccc3s2)cc([N+](=O)[O-])c1O	72.5% (active)
Cc1[nH]c2ccccc2c1N=Nc1ccccc1C(=O)O	20.8% (inactive)
Cc1c(C(=O)N/N=C/c2ccc(O)c(Br)c2)sc(N)c1C#N	49.7% (active)
O=C1c2cccc3c(N4CCCCC4)ccc(c23)C(=O)N1c1cccc(O)c1	-13.8% (inactive)
O=C1[C@@H]2Cc3c([nH]c4ccccc34)C(c3ccccc3)N2C(=O)CN1C1CC1 (stereo not given in full)	5.42% (inactive)
COc1ccc(CCn2c(N)c(C#N)c3nc4ccccc4nc32)cc1OC	25.9% (inactive)
O=C(Nc1ccc(Nc2ccccc2)cc1)Nc1ccccc1Cl	-2.21% (inactive)
O=[N+]([O-])c1ccc(N/N=C/c2cccc(O)c2O)cc1	23.3% (inactive)
CCOc1ccc2nc(SCC(=O)Nc3ccc4c(c3)OCCO4)[nH]c2c1	25.3% (inactive)
